Rows were chosen to be rich in hits. Some 8.1% of all compounds tested hit in one or more screens of this group.
NOMO-1 viab = STK33 inhibitor candidate reducing NOMO-1 cell viability. inhibition, % (concentration not given with the values). actives 7.5% (n = 37,000). NOMO-1 AML viability, CellTiter-Glo luminescence, 72 h; in the data active means inhibition above about 80%; inconclusive means no clear call, values can overlap the other calls
MITF inhib = blocks MITF activity. TRPM1 promoter luciferase, luminescence, 24 h. inhibition, % (concentration not given with the values). actives 0.28% (n = 37,000). AID 2240; in the data active means inhibition above about 85%; inconclusive means no clear call, values can overlap the other calls; inactive means below about 68%;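 further: human melanocyte line stably carrying TRPM1 promoter luciferase reporter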
Shh pathway inh = blocks Sonic Hedgehog signaling; Shh-LIGHT2 Gli-luciferase reporter, 30 h; inhibition, % (concentration not given with the values); actives 2.1% (n = 22,000);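 active means mean inhibition across valid replicates above about 65%, limit read from the data; inconclusive means mean under the limit, yet half or more replicates past it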;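 further: pathway switched on by Shh-conditioned medium diluted 1 in 25 in low serum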
Numbers without * were called inactive; ? = inconclusive; · = not tested or not shown; ! = not active in a repeat.

SMILES | NOMO-1 viab | MITF inhib | Shh pathway inh
C[C@@H]1CN([C@@H](C)CO)C(=O)Cc2cc(NS(C)(=O)=O)ccc2O[C@@H]1CN(C)CC1CCCCC1 | 1.3 | 4.7 | -19.4
C[C@H](CO)N1C[C@H](C)[C@@H](CN(C)C(=O)Nc2ccc(C(F)(F)F)cc2)Oc2ccc(NC(=O)Nc3ccc4c(c3)OCO4)cc2C1=O | 20.4 | -1.8 | 15.2
O=C(CSc1nc2ccccc2[nH]1)Nc1ccc(Cl)c(Br)c1 | 26.6 | 8.1 | ·
C[C@H](CO)N1C[C@H](C)[C@H](CN(C)Cc2ccc(Oc3ccccc3)cc2)Oc2ccc(NC(=O)Nc3ccccc3)cc2CC1=O | 45.3 | -12.5 | -22.6
COC(=O)CSc1nnc(-c2sc3ccccc3c2Cl)n1-c1ccc(OC)cc1 | 84.9* | -15.3 | ·
C[C@H]1CN([C@@H](C)CO)C(=O)Cc2cc(NC(=O)Cc3cn(C)c4ccccc34)ccc2O[C@@H]1CN(C)C(=O)Nc1ccc(F)cc1 | -7.6 | 4.3 | 7.7
O=c1cc(N2CCOCC2)oc2c(-c3ccccc3)cccc12 | 124.8* | 36.3 | 70.7*
C[C@H]1CN([C@@H](C)CO)C(=O)c2cccc(NC(=O)Nc3ccc4c(c3)OCO4)c2O[C@H]1CN(C)Cc1ccc2c(c1)OCO2 | 27.7 | 3.1 | -21.7
COc1ccc(S(=O)(=O)N(C)C[C@@H]2Oc3ccc(NC(=O)Nc4ccc(C(F)(F)F)cc4)cc3CC(=O)N([C@H](C)CO)C[C@H]2C)cc1 | -12.9 | -12.5 | -22.9
Cc1ccc(-c2cc3ccccn3c2C(=O)CSc2nnc(C)s2)cc1 | 2.9 | 28.8 | ·
C/C(=C/COc1c(OC2OC(CO)C(O)C(O)C2O)ccc2ccc(=O)oc12)CO (stereo not given) | 13.4 | -5.6 | -13.5
CCOC(=O)c1c(-c2ccccc2)oc2ccc(O)c(CSCC(=O)Nc3ccccc3)c12 | 126.0* | 19.5 | ·
O=C(O)COc1ccc2occ(C(=O)c3ccccc3)c2c1 | -8.4 | -5.2 | ·
COc1ccc(/C=C2/C(=O)C(C)(C(C)C)CCC2C)cc1 (stereo not given) | 93.8* | -25.8 | -19.9
Cn1c(=O)c(Nc2ccccc2)c2c3c(cccc31)C(=O)c1ccccc1-2 | 16.1 | -0.4 | -37.6
Cc1cc(C)n(C(=O)c2ccc(COc3c(F)c(F)cc(F)c3F)o2)n1 | 35.9 | -20.4 | ·
COc1ccc(C(C)C)cc1S(=O)(=O)n1nnc2ccccc21 | -2.4 | -5.6 | ·
CCOc1ccc(-n2c(SCC(=O)c3ccccc3)nnc2-c2ccncc2)cc1 | 2.0 | 1.8 | ·
N#CC(C#N)=C(Nc1ccc(Br)cc1)SCc1ccc(F)cc1 | 111.8* | 73.3 | 108.8*
COCCNS(=O)(=O)c1ccc(Cl)c(Cl)c1OC | -1.2 | 4.0 | ·
CCOc1cc(/C=C2/SC(=N)N(c3nccs3)C2=O)ccc1OCCN1CCOCC1 | 112.4* | 34.9 | 37.7
COC(=O)c1ccc(Cl)c(NC(=O)C(C)N(c2ccc(C)cc2)S(C)(=O)=O)c1 (stereo not given) | 20.9 | 17.6 | ·
Cc1ccc2c(C)c(C(=O)Nc3sc4c(c3C(=O)NCC3CCCO3)CCCC4)oc2c1 (stereo not given) | 114.4* | -5.4 | ·
COc1cc(O)c2c(=O)c(OC)c(-c3ccc(OC)c(OC)c3)oc2c1 | 30.6 | -15.2 | -4.8
C[C@@H]1CN([C@@H](C)CO)C(=O)c2cccc(NC(=O)Nc3ccccc3)c2O[C@@H]1CN(C)Cc1ccc(C(=O)Nc2ccccc2N)cc1 | 140.5* | 28.6 | ·
SMILES | NOMO-1 viab | MITF inhib | Shh pathway inh
Nc1nnc(SC2c3cccc4cccc(c34)C2NS(=O)(=O)c2ccc(Cl)cc2)s1 (stereo not given) | 23.6 | 28.8 | ·
C[C@H]1CN([C@@H](C)CO)C(=O)c2cccc(NC(=O)NC3CCCCC3)c2O[C@H]1CN(C)Cc1ccc(Oc2ccccc2)cc1 | 10.8 | 6.0 | 9.0
C[C@H]1CN([C@@H](C)CO)C(=O)Cc2cc(NC(=O)Nc3ccc(C(F)(F)F)cc3)ccc2O[C@@H]1CN(C)CC1CCCCC1 | 125.4* | -19.3 | 1.5
O=C(O)CSc1nc2ccccc2n1CC(=O)O | -13.5 | -8.1 | ·
C[C@H]1CN([C@@H](C)CO)C(=O)Cc2cc(NS(=O)(=O)c3ccc(F)cc3)ccc2O[C@H]1CN(C)CC1CCCCC1 | 114.7* | 0.5 | -15.7
CSc1sc(C(=O)Sc2ccccc2)c2c1S(=O)(=O)N(C)c1ccccc1-2 | 121.3* | -1.7 | 9.2
C=C(C(=O)O)[C@@H]1CC[C@@]2(C)C=CC(=O)[C@@H](CCC3(O)C(=O)C=C[C@]4(C)CC[C@@H](C(=C)C(=O)O)C[C@@H]34)[C@@H]2C1 (stereo not given in full) | 25.9 | -20.8 | -13.0
C[C@@H]1CN([C@H](C)CO)C(=O)Cc2cc(NC(=O)C3CCCCC3)ccc2O[C@H]1CN(C)Cc1ccc(Cl)c(Cl)c1 | ? | 7.1 | -23.3
CCn1c(SCC(=O)Nc2c(Cl)cc(Cl)cc2Cl)nnc1-c1ccc(OC)cc1 | 1.3 | 2.2 | ·
Cc1ccc(S(=O)(=O)Nc2ccc3c(c2)CC(=O)N([C@@H](C)CO)C[C@@H](C)[C@@H](CN(C)CC2CC2)O3)cc1 | 8.3 | 4.9 | -13.5
C[C@@H]1CN([C@H](C)CO)C(=O)Cc2cc(NC(=O)Cc3cn(C)c4ccccc34)ccc2O[C@@H]1CN(C)Cc1ccc2c(c1)OCO2 | 17.7 | 12.2 | 14.2
COc1ccc(NC(=O)CN(c2cc(Cl)cc(Cl)c2)S(C)(=O)=O)cc1Cl | 17.0 | 10.9 | ·
CCOC(=O)c1cnc(S/C=C/C(=O)c2ccc(Cl)cc2)nc1N | 116.7* | -9.1 | -33.3
CC1CC(=O)C2=C(C1)C1OC1C1(O)C2C(=O)c2cccc(O)c2C1O (stereo not given) | · | · | -9.2
COc1ccc(NC(=O)c2ccco2)cc1NC(=S)NC(=O)c1ccc(-c2cccc(Cl)c2)o1 | 74.6 | 28.3 | ·
C[C@@H]1CN([C@H](C)CO)C(=O)c2cccc(NC(=O)Nc3ccccc3)c2O[C@H]1CN(C)Cc1ccc(C(=O)Nc2ccccc2N)cc1 | 138.8* | 9.4 | ·
C[C@H]1CN([C@@H](C)CO)C(=O)c2cccc(NC(=O)Nc3ccccc3)c2O[C@H]1CN(C)Cc1ccc(C(=O)O)cc1 | 9.4 | 1.7 | -14.8
OC(CNC1CCCC1)Cn1c2ccccc2c2ccccc21 (stereo not given) | 95.9* | 18.8 | ·
COc1ccc(OC)c(S(=O)(=O)N2CCC(C(=O)Nc3cccc(C(C)=O)c3)CC2)c1 | 30.9 | -0.8 | ·
Cc1ccc(S(=O)(=O)N(C)C[C@H]2Oc3ccc(NC(=O)Nc4ccc(C(F)(F)F)cc4)cc3CC(=O)N([C@@H](C)CO)C[C@@H]2C)cc1 | 25.7 | 16.3 | -1.6
C[C@@H]1CN([C@@H](C)CO)C(=O)c2cccc(NC(=O)Nc3ccc4c(c3)OCO4)c2O[C@@H]1CN(C)Cc1ccc(C(F)(F)F)cc1 | 81.9* | -0.8 | 37.9
CNCCC(Oc1ccc(C(F)(F)F)cc1)c1ccccc1 (stereo not given) | 119.4*! | -1.8 | 0.1
O=[N+]([O-])c1ccccc1-c1ccc(-c2nn3c(-c4ccccc4)nnc3s2)o1 | 64.8 | -42.2 | ·

Source: PubChem
